According to PubChem BioAssay AID602 (SRMLSC, 2007):
About 35 (0.04%) of roughly 85,000 compounds were called active.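 The calls were made as follows: active = viability drop by adding the cancer drug above about 55%, with treated viability meeting a 40% cutoff (limit read from the data); inactive = the rest, inconclusive results apart.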 Only a selection was taken, and actives are over-represented in it overall.

Assay: reversal of MRP1-mediated doxorubicin resistance, primary screen, H69AR cells, doxorubicin co-treatment (AID 602);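 as to differential viability (reversal): larger differential means the compound sensitizes cells more to doxorubicin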
Details: CellTiter-Glo, 72 h, at 10 µM; for differential viability (reversal): stronger effect = higher value
[1] = H69AR cells + 2 uM doxorubicin, measured here: viability with 2 uM doxorubicin, stronger effect = lower value
[2] = H69AR cells, measured here: cytotoxicity without doxorubicin

Compound	differential viability (reversal) (H69AR cells + 2 uM doxorubicin)	viability [1] [%]	viability [2] [%]
COc1ccc(Cl)cc1C(=O)NCc1cn(C)nc1C	5.94% (inactive)	80.2	86.1
CCc1ccc(CNC(=O)C2CC(=O)N(CCc3ccc(C)cc3)C2)cc1 (stereo unspecified)	1.99% (inactive)	97.6	99.5
CO/N=C(/CS(=O)(=O)c1ccc(Br)cc1)c1ccc(OC)cc1	-26.9% (inactive)	58.3	31.4
Nc1ccc(-n2nncc2-c2ccco2)cc1	59.2% (active)	39.6	98.8
CC(=O)c1ccc2c(c1)c1ccccc1n2CC(C)C	-0.04% (inactive)	73.3	73.2
Cc1ccc(N(CC(=O)Nc2cc(C)cc(C)c2)S(=O)(=O)c2cccc3nonc23)cc1	-3.92% (inactive)	101	96.6
COC(=O)c1sccc1NC(=O)CCC1CCCC1	11.8% (inactive)	81.7	93.5
CCOc1c(Br)cc(/C=C2\C(=O)N(CCC#N)N=C2C)cc1OC	-46.8% (inactive)	73	26.2
Cc1cc(O)cc(O)c1C(=O)Cc1cnn(-c2ccccc2)c1	13% (inactive)	66.8	79.8
Cc1nnc(NCCO)c2ccccc12	7.47% (inactive)	82.3	89.8
Cc1nnc(SCC(=O)Nc2ncc3c(n2)CC(C)(C)CC3=O)s1	16.1% (inactive)	79.2	95.3
CCCNC(=O)c1ccccc1NC(=O)CSCc1ccc(OC)cc1	16.1% (inactive)	67.8	83.9
O=c1cc(CN2CCN(c3cccc(Cl)c3)CC2)c2cc3c(cc2o1)CCCC3	36.9% (inactive)	82.6	120
O=C(CN1CCCCC1)N1c2ccccc2Sc2ccc(C(F)(F)F)cc21	-4.36% (inactive)	91.2	86.8
Cn1ccs/c1=N\S(=O)(=O)c1ccc(C(C)(C)C)cc1	11.8% (inactive)	77.6	89.4
CCCc1nc2sc3c(c2c(=O)n1NC(=O)CCCl)CCCC3	11.4% (inactive)	24.6	36
CCOC(=O)Cc1csc(NC(=O)CSc2nnc(-c3cccnc3)n2Cc2ccco2)n1	14.6% (inactive)	85.7	100
COc1cccc(N(CC(=O)NCCSc2ccccn2)S(C)(=O)=O)c1	3.02% (inactive)	92.5	95.5
CC1=CC(C)(C)Nc2ccc(OC(=O)C(Cc3ccccc3)N3C(=O)C4CCCCC4C3=O)cc21 (stereo unspecified)	11.8% (inactive)	68.5	80.3
O=C1C2C3C=CC(C4CC34)C2C(=O)N1/N=C/c1ccc(-c2ccccc2[N+](=O)[O-])o1 (stereo unspecified)	16.1% (inactive)	70.3	86.5
Cc1ccc(NC(=S)NC(NC(=O)Cc2cccc3ccccc23)C(Cl)(Cl)Cl)cc1 (stereo unspecified)	0.19% (inactive)	0.8	0.99
Cc1cc(C)n(-c2nnc(C)n2NC(=O)c2cccc(Cl)c2)n1	-4.55% (inactive)	92.7	88.1
CC1CCN(S(=O)(=O)c2ccc(S(=O)(=O)NCc3ccco3)cc2)CC1	-17.8% (inactive)	93.1	75.4
O=C(c1ccccc1Oc1ccccc1)N1CCN(c2ccc(F)cc2)CC1	4.49% (inactive)	95.8	100

Compound	differential viability (reversal) (H69AR cells + 2 uM doxorubicin)	viability [1] [%]	viability [2] [%]
O=C(NCc1ccco1)c1ccc(Cn2c(=O)c3sccc3n(Cc3ccc(F)cc3)c2=O)cc1	11.8% (inactive)	70.9	82.7
Cc1cc(NC(=O)CSc2nc(C(C)C)nc3sc4c(c23)CCC(C)C4)no1 (stereo unspecified)	-2.83% (inactive)	8.84	6.01
COC(=O)/C(NC(C)=O)=C(\C)c1ccc(Cl)cc1	-15.7% (inactive)	118	102
O=S(=O)(NCCc1ccccc1)c1ccccc1	7.78% (inactive)	95.5	103
COC(CNC(=O)Cn1ncc2ccsc2c1=O)OC	-2.17% (inactive)	103	101
COc1cccc(OCc2cc(/C=N/NC(=O)c3nc(Cl)c(Cl)c(N)c3Cl)ccc2OC)c1	-32.4% (inactive)	52.1	19.7
CCC(C)(C)n1nnnc1CN1CCN(c2nc3ccc(C)cc3cc2C#N)CC1	0.16% (inactive)	81.3	81.4
CC1(C)COC(c2cccn2Cc2ccccc2Cl)=N1	13.1% (inactive)	90.7	104
O=S(=O)(Cc1cc(Sc2ccccc2)nc(-c2ccccc2)n1)c1ccccc1	-7.14% (inactive)	91.4	84.3
Oc1ccccc1CNc1ncc(Br)cc1Br	-9.74% (inactive)	83.2	73.5
C=CCn1c(SCC(=O)c2ccc(Br)cc2)nnc1C(C)NC(=O)Cc1ccc(OC)cc1 (stereo unspecified)	22.5% (inactive)	49.3	71.8
CCCCN1C(=O)/C(=C2/C=CC=CN2C)SC1=S	1.69% (inactive)	88.5	90.2
O=C(Nc1ccc2oc(-c3ccc4ccccc4c3)nc2c1)c1cccs1	-0.32% (inactive)	2.97	2.65
CC/C(O)=N\S(=O)(=O)c1ccc(N=NN(C)C)cc1	-1% (inactive)	86.7	85.7
Cc1nnc(OCC(=O)NCCC2=CCCCC2)c2ccccc12	-0.56% (inactive)	101	101
Cc1cccn2c(=O)c(/C=C(\C#N)S(=O)(=O)c3ccc(Cl)cc3)c(N3CCC(C(N)=O)CC3)nc12	-6.85% (inactive)	89	82.2
CCCCC(C(=O)OCC(=O)c1ccc(OC)cc1)N1C(=O)c2ccccc2C1=O (stereo unspecified)	-8.79% (inactive)	104	95
Cn1c(SCC(=O)C(C)(C)C)nnc1-c1ccccn1	3.29% (inactive)	95	98.3
CCOc1cc(C(=O)Nc2c(C)ccc3nsnc23)cc(OCC)c1OCC	-5.65% (inactive)	84	78.3
Cc1cccc(OCCCC(=O)Nc2ccc(S(=O)(=O)N3CCCC3)cc2)c1	6.98% (inactive)	82.2	89.2
COc1ccc(NC(=O)C2C3C=CC(C3)C2C(=O)NCc2ccccn2)c(OC)c1 (stereo unspecified)	48.3% (inactive)	44.7	93.1
COc1ccc(CCNS(=O)(=O)c2ccc(Cl)s2)cc1OC	13.7% (inactive)	79.3	93
O=C(Nc1ccc(Cl)cc1)c1cc2nc(C3CC3)cc(C(F)(F)F)n2n1	10.2% (inactive)	69.3	79.5
